# Data taken from PubChem BioAssay AID1159580 (chemical genetic matrix, 2015).
# The campaign covered roughly 5,500 compounds. About 2,000 (36%) were called active. Not shown: some 18% with an inconclusive outcome. Some of the results follow. Values without a mark were called inactive. Cut-off read from the data, not from the text of the source: active = normalized growth mostly below about 0.91 (no sharp cut-off); inconclusive = no clear call, values can overlap the other calls; inactive = mostly above about 0.92.
# Test: chemical genetic growth profiling, strain panel (AID 1159580);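 note: tested at 20 µM; growth read once vehicle control cultures reached saturation at 30 °C; 1 = growth at the plate median or of vehicle wells; lower values mean less growth of the strain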
# Settings: growth OD
compound,measurement,setting,value
Cc1cc(OC(=O)c2c(C)cc(OC(=O)c3c(C)cc(O)cc3O)cc2O)cc(O)c1C(=O)O,normalized growth,"S. cerevisiae deletion strains, locus YAL013W, strain DEP1, stronger effect = lower value",1.02
same,normalized growth,"S. cerevisiae deletion strains, locus YBR021W, strain FUR4, stronger effect = lower value",0.985
same,normalized growth,"S. cerevisiae deletion strains, locus YBR229C, strain ROT2, stronger effect = lower value",1.03
same,normalized growth,"S. cerevisiae deletion strains, locus YCL029C, strain bik1, stronger effect = lower value",0.973
same,normalized growth,"S. cerevisiae deletion strains, locus YDL035C, strain GPR1, stronger effect = lower value",0.997
same,normalized growth,"S. cerevisiae deletion strains, locus YDL074C, strain BRE1, stronger effect = lower value",1.01
same,normalized growth,"S. cerevisiae deletion strains, locus YDL101C, strain DUN1, stronger effect = lower value",1.02
same,normalized growth,"S. cerevisiae deletion strains, locus YDL134C, strain PPH21, stronger effect = lower value",1.03
same,normalized growth,"S. cerevisiae deletion strains, locus YDL185W, strain tfp1, stronger effect = lower value",0.99
same,normalized growth,"S. cerevisiae deletion strains, locus YDL192W, strain arf1, stronger effect = lower value",0.979
same,normalized growth,"S. cerevisiae deletion strains, locus YDR101C, strain arx1, stronger effect = lower value",0.971
same,normalized growth,"S. cerevisiae deletion strains, locus YDR150W, strain NUM1, stronger effect = lower value",1.03
same,normalized growth,"S. cerevisiae deletion strains, locus YDR162C, strain NBP2, stronger effect = lower value",0.998
same,normalized growth,"S. cerevisiae deletion strains, locus YDR318W, strain mcm21, stronger effect = lower value",0.967
same,normalized growth,"S. cerevisiae deletion strains, locus YDR388W, stronger effect = lower value",0.992
same,normalized growth,"S. cerevisiae deletion strains, locus YDR502C, strain sam2, stronger effect = lower value",0.991
same,normalized growth,"S. cerevisiae deletion strains, locus YER110C, stronger effect = lower value",0.986
same,normalized growth,"S. cerevisiae deletion strains, locus YER155C, strain BEM2, stronger effect = lower value",1.03
same,normalized growth,"S. cerevisiae deletion strains, locus YER167W, strain BCK2, stronger effect = lower value",1
same,normalized growth,"S. cerevisiae deletion strains, locus YGL078C, strain dbp3, stronger effect = lower value",1
same,normalized growth,"S. cerevisiae deletion strains, locus YGL086W, strain mad1, stronger effect = lower value",0.98
same,normalized growth,"S. cerevisiae deletion strains, locus YGL248W, strain PDE1, stronger effect = lower value",1.04
same,normalized growth,"S. cerevisiae deletion strains, locus YGR078C, strain PAC10, stronger effect = lower value",1
same,normalized growth,"S. cerevisiae deletion strains, locus YGR135W, strain pre9, stronger effect = lower value",0.999
same,normalized growth,"S. cerevisiae deletion strains, locus YGR229C, strain SMI1, stronger effect = lower value",0.953
same,normalized growth,"S. cerevisiae deletion strains, locus YGR252W, strain gcn5, stronger effect = lower value",0.872
same,normalized growth,"S. cerevisiae deletion strains, locus YHR030C, strain SLT2, stronger effect = lower value",1.02
same,normalized growth,"S. cerevisiae deletion strains, locus YHR079C, strain IRE1 (second series), stronger effect = lower value",0.971
same,normalized growth,"S. cerevisiae deletion strains, locus YHR094C, strain hxt1, stronger effect = lower value",1.01
same,normalized growth,"S. cerevisiae deletion strains, locus YHR129C, strain ARP1, stronger effect = lower value",1.02
same,normalized growth,"S. cerevisiae deletion strains, locus YHR200W, strain rpn10, stronger effect = lower value",0.994
same,normalized growth,"S. cerevisiae deletion strains, locus YIL066C, strain RNR3, stronger effect = lower value",1.01
same,normalized growth,"S. cerevisiae deletion strains, locus YIL073C, strain SPO22, stronger effect = lower value",0.956
same,normalized growth,"S. cerevisiae deletion strains, locus YIL125W, strain kgd1, stronger effect = lower value",1.02
same,normalized growth,"S. cerevisiae deletion strains, locus YIR030C, strain dcg1, stronger effect = lower value",0.998
same,normalized growth,"S. cerevisiae deletion strains, locus YJL095W, strain BCK1, stronger effect = lower value",0.986
same,normalized growth,"S. cerevisiae deletion strains, locus YJL134W, strain LCB3, stronger effect = lower value",1.02
same,normalized growth,"S. cerevisiae deletion strains, locus YJL168C, strain set2, stronger effect = lower value",0.999
same,normalized growth,"S. cerevisiae deletion strains, locus YJL187C, strain SWE1 (second series), stronger effect = lower value",1.01
same,normalized growth,"S. cerevisiae deletion strains, locus YJR043C, strain POL32, stronger effect = lower value",0.981
same,normalized growth,"S. cerevisiae deletion strains, locus YJR075W, strain HOC1, stronger effect = lower value",0.979
same,normalized growth,"S. cerevisiae deletion strains, locus YKL009W, strain mrt4, stronger effect = lower value",0.76 (active)
same,normalized growth,"S. cerevisiae deletion strains, locus YKL068W, stronger effect = lower value",1
same,normalized growth,"S. cerevisiae deletion strains, locus YKL085W, strain MDH1 (second series), stronger effect = lower value",0.975
same,normalized growth,"S. cerevisiae deletion strains, locus YKL085W, strain MDH1, stronger effect = lower value",0.975
same,normalized growth,"S. cerevisiae deletion strains, locus YKL190W, strain CNB1, stronger effect = lower value",1.02
same,normalized growth,"S. cerevisiae deletion strains, locus YKR001C, strain vps1, stronger effect = lower value",0.967
same,normalized growth,"S. cerevisiae deletion strains, locus YLR039C, strain RIC1, stronger effect = lower value",0.997
same,normalized growth,"S. cerevisiae deletion strains, locus YLR058C, strain SHM2, stronger effect = lower value",1.02
same,normalized growth,"S. cerevisiae deletion strains, locus YLR102C, strain apc9, stronger effect = lower value",1.01
same,normalized growth,"S. cerevisiae deletion strains, locus YLR262C, strain YPT6, stronger effect = lower value",1
same,normalized growth,"S. cerevisiae deletion strains, locus YLR268W, strain sec22, stronger effect = lower value",0.982
same,normalized growth,"S. cerevisiae deletion strains, locus YLR330W, strain CHS5, stronger effect = lower value",1.01
same,normalized growth,"S. cerevisiae deletion strains, locus YLR342W, strain FKS1 (second series), stronger effect = lower value",0.937
same,normalized growth,"S. cerevisiae deletion strains, locus YLR371W, strain rom2, stronger effect = lower value",0.999
same,normalized growth,"S. cerevisiae deletion strains, locus YLR418C, strain cdc73, stronger effect = lower value",0.959
same,normalized growth,"S. cerevisiae deletion strains, locus YML016C, strain PPZ1, stronger effect = lower value",1.03
same,normalized growth,"S. cerevisiae deletion strains, locus YML032C, strain rad52, stronger effect = lower value",0.965
same,normalized growth,"S. cerevisiae deletion strains, locus YML124C, strain tub3, stronger effect = lower value",1.01
same,normalized growth,"S. cerevisiae deletion strains, locus YMR078C, strain ctf18, stronger effect = lower value",1
same,normalized growth,"S. cerevisiae deletion strains, locus YMR223W, strain ubp8, stronger effect = lower value",0.967
same,normalized growth,"S. cerevisiae deletion strains, locus YMR263W, strain SAP30, stronger effect = lower value",1.02
same,normalized growth,"S. cerevisiae deletion strains, locus YMR307W, strain GAS1, stronger effect = lower value",0.862
same,normalized growth,"S. cerevisiae deletion strains, locus YNL067W, strain RPL9B, stronger effect = lower value",1.01
same,normalized growth,"S. cerevisiae deletion strains, locus YNL128W, strain TEP1, stronger effect = lower value",1.04
same,normalized growth,"S. cerevisiae deletion strains, locus YNL153C, strain GIM3, stronger effect = lower value",1.02
same,normalized growth,"S. cerevisiae deletion strains, locus YNL233W, strain BNI4, stronger effect = lower value",0.995
same,normalized growth,"S. cerevisiae deletion strains, locus YNL250W, strain rad50, stronger effect = lower value",0.997
same,normalized growth,"S. cerevisiae deletion strains, locus YNL271C, strain bni1, stronger effect = lower value",0.985
same,normalized growth,"S. cerevisiae deletion strains, locus YNL298W, strain CLA4, stronger effect = lower value",0.981
same,normalized growth,"S. cerevisiae deletion strains, locus YNL307C, strain MCK1, stronger effect = lower value",0.966
same,normalized growth,"S. cerevisiae deletion strains, locus YNL322C, strain KRE1, stronger effect = lower value",1.03
same,normalized growth,"S. cerevisiae deletion strains, locus YNR052C, strain pop2, stronger effect = lower value",0.972
same,normalized growth,"S. cerevisiae deletion strains, locus YOL006C, strain TOP1, stronger effect = lower value",0.993
same,normalized growth,"S. cerevisiae deletion strains, locus YOL012C, strain htz1",0.878
same,normalized growth,"S. cerevisiae deletion strains, locus YOL147C, strain pex11, stronger effect = lower value",0.999
same,normalized growth,"S. cerevisiae deletion strains, locus YOR061W, strain CKA2, stronger effect = lower value",1.02
same,normalized growth,"S. cerevisiae deletion strains, locus YOR069W, strain VPS5, stronger effect = lower value",1.01
same,normalized growth,"S. cerevisiae deletion strains, locus YOR136W, strain idh2, stronger effect = lower value",0.982
same,normalized growth,"S. cerevisiae deletion strains, locus YOR144C, strain elg1, stronger effect = lower value",1.01
same,normalized growth,"S. cerevisiae deletion strains, locus YOR184W, strain ser1, stronger effect = lower value",0.95
same,normalized growth,"S. cerevisiae deletion strains, locus YOR316C, strain cot1, stronger effect = lower value",0.996
same,normalized growth,"S. cerevisiae deletion strains, locus YPL055C, strain LGE1, stronger effect = lower value",1.03
same,normalized growth,"S. cerevisiae deletion strains, locus YPL241C, strain CIN2, stronger effect = lower value",1.02
same,normalized growth,"S. cerevisiae deletion strains, locus YPR119W, strain clb2, stronger effect = lower value",1
same,normalized growth,"S. cerevisiae deletion strains, locus YPR141C, strain kar3, stronger effect = lower value",1.01
same,normalized growth,"S. cerevisiae deletion strains, locus YPR163C, strain tif3, stronger effect = lower value",1
same,normalized growth,"S. cerevisiae deletion strains, locus YPR167C, strain met16, stronger effect = lower value",1.01
same,normalized growth,"S. cerevisiae deletion strains, strain wtn01, stronger effect = lower value",0.994
same,normalized growth,"S. cerevisiae strains, strain wild type, stronger effect = lower value",1
